Measured values as given in PubChem BioAssay AID504339 (National Center for Advancing Translational Sciences (NCATS), 2011).
Hit rate of the full screen: of about 390,000 compounds, about 17,000 (4.4%) were called active. Roughly 8% stayed inconclusive and do not appear here. Shown is part of a subset that was picked to be rich in actives. A number with no mark means an inactive call. The call rests on the fitted dose curve; in most records, active means well fitted inhibition curve with a large enough effect; inconclusive means small, poorly fitted or top-dose-only effect; inactive means no such curve, though single readings can be large or run the other way.

Biological target: Lysine-specific demethylase 4A (Homo sapiens) (UniProt O75164)
Sequence (O75164 whole entry, looked up, the tested form may be a part): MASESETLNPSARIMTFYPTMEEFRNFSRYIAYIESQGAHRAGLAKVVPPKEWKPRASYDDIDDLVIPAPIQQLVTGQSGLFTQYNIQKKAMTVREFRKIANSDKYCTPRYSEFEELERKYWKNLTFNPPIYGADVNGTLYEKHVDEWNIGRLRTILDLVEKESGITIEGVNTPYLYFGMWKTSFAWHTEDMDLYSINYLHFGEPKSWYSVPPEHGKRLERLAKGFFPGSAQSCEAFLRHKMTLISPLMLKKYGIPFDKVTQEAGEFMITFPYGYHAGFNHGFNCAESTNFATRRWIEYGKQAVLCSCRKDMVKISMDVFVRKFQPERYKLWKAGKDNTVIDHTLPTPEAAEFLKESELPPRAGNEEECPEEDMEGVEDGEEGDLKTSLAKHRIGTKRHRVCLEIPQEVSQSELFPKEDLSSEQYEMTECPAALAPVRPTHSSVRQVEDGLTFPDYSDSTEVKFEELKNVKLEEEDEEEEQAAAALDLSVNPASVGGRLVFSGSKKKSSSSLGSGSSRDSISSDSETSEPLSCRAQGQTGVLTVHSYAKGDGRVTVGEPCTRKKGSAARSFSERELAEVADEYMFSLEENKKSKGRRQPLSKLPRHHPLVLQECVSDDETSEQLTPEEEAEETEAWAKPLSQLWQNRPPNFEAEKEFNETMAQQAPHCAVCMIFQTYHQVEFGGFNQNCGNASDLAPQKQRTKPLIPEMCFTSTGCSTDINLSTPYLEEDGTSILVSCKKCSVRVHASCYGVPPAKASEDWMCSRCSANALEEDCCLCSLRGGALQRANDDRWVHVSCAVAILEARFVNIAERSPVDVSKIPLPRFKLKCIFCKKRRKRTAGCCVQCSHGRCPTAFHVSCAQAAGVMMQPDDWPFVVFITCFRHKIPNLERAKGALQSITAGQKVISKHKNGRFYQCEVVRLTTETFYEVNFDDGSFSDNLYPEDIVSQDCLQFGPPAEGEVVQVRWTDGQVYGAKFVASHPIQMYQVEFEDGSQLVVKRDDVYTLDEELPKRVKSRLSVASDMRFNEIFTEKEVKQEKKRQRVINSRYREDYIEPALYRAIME
Assay: qHTS Assay for Inhibitors of JMJD2A-Tudor Domain; further: nearly all actives have a fitted effect of over 50% in size
Settings: AlphaScreen JMJD2A-Tudor / H3K4me3 peptide binding; series mostly up to 114 µM; activity change, negative = inhibition: at the top concentration
From the text: JMJD2A is a jumonji-domain-containing lysine demethylase that uses Fe(II) together with 2-OG to effect oxidative demethylation of histones. Methylation is one of many […] modification that affect epigenetic transcription. […] It is proposed that the functions of JmjD2A binding to the histones, is to maintain marks after they are installed and to spread the modifications by […], establishing a self-propagating cycle for rapid methylation over a large area of chromatin. […] Thus, small molecule targeting of the JMJD2A-tudor domain interaction with its target methylhistone mark is expected to enable sophisticated experiments probing the fine regulatory pathways leading to selective demethylation of a given methyllysine locus based on the methylation state of adjacent histone marks. A quantitative high throughput AlphaScreen has been developed to identify small molecule inhibitors based on a protocol published by NCGC and SGC [4].
Although AlphaScreen has significant advantages with its utility in a variety of epigenetic target assays, the primary screening data provided in this deposition should be used with caution due to the prevalence of screening artifacts. The top compound concentration tested was high (>100uM) in this assay, which increases number of actives and potential artifacts. An AlphaScreen counterscreen is highly recommended to be run against any putative actives to eliminate non-specific artifacts. Alternatively, one can use other AlphaScreen assays in PubChem to filter out promiscuous hits.
[1] Lee, J. et al. Distinct binding modes specify the recognition of methylated histone H3K4 and H4K20 by JMJD2A-tudor. Nat Struct Mol Biol. 15(1); 109-11. 2008. PMID: 18084306
[2] Yasgar, et al. Compound Management for Quantitative High-Throughput Screening. JALA. 2008 Apr;13(2):79-89. PMID: 18496600
[3] Inglese, et al. Quantitative high-throughput screening: a titration-based approach that efficiently identifies biological activities in large chemical libraries. Proc Natl Acad Sci. 1;103(31):11473-8. 2006. PMID: 16864780
[4] Quinn et al. A homogeneous method for investigation of methyl-dependent protein-protein interactions in epigenetics. Nucleic Acids Res., 38(2):e11. 2010. PMID: […]
[5] Baell,Holloway. New substructure filters for removal of pan assay interference compounds (PAINS) from screening libraries and for their exclusion in bioassays. J Med Chem. 53(7):2719-40. 2010. PMID: 20131845
NIH Molecular Libraries Probe Production Network [MLPCN]
NIH Chemical Genomics Center [NCGC]
Structural Genomics Consortium (SGC)
To each well of a 1,536w plate, 2ul of JMJD2A-Tudor (final 100nM) and 1ul biotinylated histone peptide methylated at Lys4 [b-H3(1-18)K4me3] (final 50nM) were added in 1x PBS buffer, pH 7.4, containing 0.01% Tween-20, using a nanoliter dispenser. Formation of a protein-peptide complex proceeded at room temperature for 30 min. A Kalypsys pin-tool transferred 23nl of library compound solution in DMSO to each well. Following a 30 min incubation of the protein-peptide complex with compounds at room temperature, a mixture of 40 µg/mL each streptavidin-coated donor and nickel chelate acceptor AlphaScreen beads (final 10 µg/mL) was added in a 1ul dispense for a final volume of 4ul, followed by a brief centrifugation (1000 rpm, 1 min). Plates were incubated protected from the light for 20 min at room temperature. Microplates were then read on an EnVision multilabel plate reader using the 1,536 plate HTS AlphaScreen aperture (excitation time 80 ms, measurement time 240 ms).
On the % scale 0 is the no-effect control and ±100 the full control effect; potency means the concentration at half of the fitted maximal effect.

Row | Structure (SMILES) | activity change, negative = inhibition | Potency
1 | COC(=O)c1c(C)c(C)nc(N)c1C#N | -5.35% | 
2 | COc1cc2nc(SCC(=O)Nc3ccccc3F)n3nc(-c4ccccc4)nc3c2cc1OC | -20.3% | 
3 | CCOc1cccc(-c2nnc(SCC(=O)NC3CC3)n2C)c1 | -3.03% | 
4 | O=C(NNC(=O)c1ccc(Cl)nc1)c1ccc(Br)cc1 | -14.5% | 
5 | CCC(C)(C)NC(=O)C(c1cccc(OC)c1OC)N(CC(C)C)C(=O)CCC(=O)Nc1cc(C)on1 (configuration not stated) |  | 11.2 µM (active)
6 | Cc1ccc(C)c(N2CCN(Cc3nnc(-c4ccccc4)o3)CC2)c1 | -4.79% | 
7 | O=C(CN1CCCCCC1)Nc1c(Cl)cc(Cl)cc1Cl | -3.93% | 
8 | COc1ccc(Cc2nnc(NS(=O)(=O)Cc3ccccc3)s2)cc1 | -7.95% | 
9 | O=C(Nc1ccc(F)cc1F)N1CCCN(CCOc2ccccc2)CC1 | -21.4% | 
10 | O=C1C=CC(=O)N1c1ccc(N2CCCCC2)cc1 |  | 20 µM (active)
11 | O=S(=O)(NCCS(=O)(=O)N1CCN(c2ccccc2)CC1)c1ccc(Cl)cc1 | -10.5% | 
12 | CCc1ccc(CN(Cc2ccco2)C(=O)COc2ccc(Cl)c(C)c2)cc1 | 21.1% | 
13 | CCCCN=C1N/C(=C\c2ccco2)C(=O)N1c1ccccc1 | -29.4% | 
14 | CCOc1ccc2nc(N3CCCC(C(=O)Nc4cc(C)ccc4C)C3)sc2c1 (configuration not stated) | -27.6% | 
15 | COc1cc(OC)c(NC(=O)c2cc(S(=O)(=O)N3CCCC3)cn2C)cc1Cl | -13.5% | 
16 | CCN(CC)S(=O)(=O)c1ccc(C(=O)N=c2sc3cccc(OC)c3n2C)cc1 | 7.09% | 
17 | Oc1ccc(-n2nnnc2SCc2c(F)cccc2Cl)cc1 | -7.53% | 
18 | CN(CC#CCC(c1ccccc1)c1ccccc1)C(C)(C)C | -24.1% | 
19 | Cc1ccc(S(=O)(=O)NCc2nc3nc(C)cc(C)n3n2)cc1 | -10.4% | 
20 | CC(OC(=O)c1ccc2ccccc2n1)C(=O)c1ccccc1 (configuration not stated) | -2.94% [at 11.4 µM] | 
21 | COc1ccccc1CNC(=O)CCn1c(=O)c2ccccc2n(CC(=O)Nc2cccc(Cl)c2)c1=O | -7.17% | 
22 | C[N+]1(CCNC(=O)/C=N/O)CCCCC1 |  | 50.1 µM (active)
23 | N#Cc1ccccc1-n1c(N)c(C(=O)N2CCCC2)sc1=S |  | 56.2 µM (active)
24 | CCOC(=O)CSc1ncc(-c2cccc(Cl)c2)cn1 | 77.5% | 
25 | CN(C(=O)CSc1nnc(NC(=O)Nc2ccccc2)s1)c1ccccc1 | -10.4% | 
26 | O=C(COc1ccccc1)Nc1ccc(F)cc1 | 2.1% | 

Row | Structure (SMILES) | activity change, negative = inhibition | Potency
27 | COc1ccc(-c2onc(C)c2C)cc1S(=O)(=O)NCc1cccs1 | -8.44% | 
28 | CC(=O)Oc1ccc(C(C)=O)c2c1OCCO2 | -12.2% | 
29 | O=C1CCc2cc(S(=O)(=O)Nc3cccc(Oc4ccccc4)c3)ccc2N1 | -30.5% | 
30 | O=C(Nc1nnc(-c2ccco2)o1)c1ccc(S(=O)(=O)N2CCOCC2)cc1 |  | 79.4 µM (active)
31 | Fc1ccccc1/C=N/n1c(-c2cccnc2)n[nH]c1=S |  | 3.98 µM (active)
32 | COc1ccc(CSc2nnnn2-c2ccc(C(=O)O)cc2)cc1 | 4.63% | 
33 | Cc1cc(Nc2ccc(N3CCOCC3)cc2)c2cccc(C)c2n1 | -25.5% | 
34 | CC(C)(C)c1ccc(CN2C(=O)c3ccccc3S2(=O)=O)cc1 | 39.4% | 
35 | COc1cc(/C=C/C(=O)Nc2ccc(OC)c(S(=O)(=O)N3CCOCC3)c2)ccc1OCC#N | -21.4% | 
36 | O=C(O)c1cscn1 |  | 4.47 µM (active)
37 | CC(=O)c1ccc(NC(=O)CSc2nnc(NC(=O)Nc3ccccc3)s2)cc1 | 4.22% | 
38 | CCc1cc2c(cc3c(=O)n(CC(=O)NCCc4ccc(OC)c(OC)c4)ncn32)s1 |  | 89.1 µM (active)
39 | COc1ccc(Nc2nc(-c3cccnc3)nc3ccccc23)cn1 |  | 31.6 µM (active)
40 | O=C(O)c1ccc(-n2nc(-c3ccccc3)c3ccccc3c2=O)cc1 | -7.69% | 
41 | CCN1C(=O)[C@@H]2[C@@H](c3ccc(-c4ccc(OC)cc4)c(OC)c3)N3CCC[C@@]3(C(=O)OC)[C@@H]2C1=O | -26.4% | 
42 | COC(=O)c1cc(NC(=O)c2cnc(SC)nc2-c2ccccc2)cc(C(=O)OC)c1 | -3.53% | 
43 | COc1cc(OC)c2c(C)cc(=O)oc2c1C(CCN1CCCCC1)c1ccc(N(C)C)cc1 (configuration not stated) |  | 39.8 µM (active)
44 | CSCCC(NC(=O)c1ccco1)C(=O)Nc1cc(C)ccn1 (configuration not stated) | -4.14% | 
45 | Cc1ccc(NC(=O)CCN2C(=O)c3ccccc3C2=O)cc1C | -6.38% | 
46 | CCS(=O)(=O)N1CCc2cc(C(=O)N3CCN(c4ccccc4OC)CC3)ccc21 | -12.6% | 
47 | COc1ccccc1-c1cc(C(F)(F)F)nc(S(=O)(=O)CCCC(=O)Nc2ccc(F)cc2F)n1 | -6.48% | 
48 | CCc1ccc(NC(=O)N2CCN(C(=O)c3nsc4ccccc34)CC2)cc1 | -27.9% | 
49 | Cc1nc2ccn(Cc3cccs3)c(=O)c2cc1C(=O)NCc1ccc(Cl)cc1 | -15.3% | 
50 | COc1ccc(Cn2c(=O)c3oc4ccccc4c3n(CC(=O)Nc3ccc(F)cc3F)c2=O)cc1 | -16.5% | 
51 | Cc1ccc(S(=O)(=O)NC2CCCCCC2)cc1 | 0% | 
52 | O=C(c1cc2c(s1)CCC2)N1CCN(c2ccccc2)CC1 |  | 20 µM (active)
